In PubChem BioAssay AID489043 (National Center for Advancing Translational Sciences (NCATS), 2010):
Results filed as inconclusive are left out. Activity calls are given as the source filed them. Calls follow the shape of the dose curve; as a rule, active = well fitted activation curve with a large enough effect; inconclusive = small, poorly fitted or top-dose-only effect; inactive = flat fitted curve, though single readings scatter.

Molecular target: Relaxin receptor 2 (Homo sapiens) (UniProt Q8WXD0)
Sequence (Q8WXD0 whole entry, looked up): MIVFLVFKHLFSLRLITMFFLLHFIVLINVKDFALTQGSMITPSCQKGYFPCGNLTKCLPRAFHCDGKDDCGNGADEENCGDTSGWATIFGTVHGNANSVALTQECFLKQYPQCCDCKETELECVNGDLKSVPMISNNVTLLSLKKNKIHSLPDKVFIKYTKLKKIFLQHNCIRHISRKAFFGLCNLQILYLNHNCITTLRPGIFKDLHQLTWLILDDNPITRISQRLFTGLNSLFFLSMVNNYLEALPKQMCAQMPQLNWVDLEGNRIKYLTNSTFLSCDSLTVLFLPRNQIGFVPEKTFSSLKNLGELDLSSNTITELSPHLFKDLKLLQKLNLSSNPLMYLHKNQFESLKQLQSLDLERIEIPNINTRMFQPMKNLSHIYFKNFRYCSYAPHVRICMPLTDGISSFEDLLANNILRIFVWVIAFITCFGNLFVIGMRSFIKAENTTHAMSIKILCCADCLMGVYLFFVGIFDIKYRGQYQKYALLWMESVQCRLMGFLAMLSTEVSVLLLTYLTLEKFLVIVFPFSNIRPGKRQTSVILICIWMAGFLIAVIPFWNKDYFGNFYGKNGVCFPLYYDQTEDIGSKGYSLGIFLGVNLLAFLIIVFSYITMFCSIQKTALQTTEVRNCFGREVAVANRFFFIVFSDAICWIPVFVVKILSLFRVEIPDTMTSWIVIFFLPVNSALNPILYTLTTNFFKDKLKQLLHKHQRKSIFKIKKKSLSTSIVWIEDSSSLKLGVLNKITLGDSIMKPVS
Assay: qHTS Assay for Agonists of the Relaxin Receptor RXFP1: RXFP2 Hit Validation; also: nearly all actives have a fitted effect of over 65% in size
Details: HEK293 RXFP2 cAMP TR-FRET, 30 min; series mostly up to 115 µM
How it was run: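 Concentration-response EC50s (Hill equation) come from a cAMP TR-FRET assay in HEK293 RXFP2 cells, compound for 30 min at 37C with PDE4 inhibitor.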
Potency is read from the fitted curve at half-maximal effect.

Potency, inactive:
COC(=O)[C@@H]1C[C@@]2(O)[C@H](O)[C@H](O)[C@H](O)C[C@H]2N1Cc1cc(F)ccc1F
O=C(Nc1ccccc1C(=O)Nc1ccccc1)c1ccco1
CC[n+]1ccc(/C=C/c2ccc(N(C)C)cc2)c2ccccc21
O=C(Nc1ccccc1C(=O)N1CCCCC1)c1ccco1
Cc1cc(C)n(C(=O)CCCn2cc([N+](=O)[O-])cn2)n1
Cc1cc(NC(=O)CSc2ncnc3c2cnn3-c2cccc(Cl)c2)no1
CC(C)C(=O)Nc1ccc(Nc2ccccc2)cc1
COc1ccc(S(=O)(=O)Nc2ccccn2)c(C)c1C
O=C(O)c1ccc(CN2C(=O)c3ccc(C(=O)O)cc3C2=O)cc1
CCC(=O)Nc1ccc(-n2nnnc2SCC(=O)NNC(=O)c2ccco2)cc1
CCn1c(=O)c2sccc2n2c(CCCC(=O)NCc3cccnc3)nnc12
c1ccc(-c2nnc(-c3ccccn3)c(-c3ccccn3)n2)nc1

Potency, active:
O=[N+]([O-])c1cc2c(c(CSc3nnc4ccccn34)c1)OCOC2 11 µM
Cc1cc(C)nc(NS(=O)(=O)c2ccc(N3C(=O)c4ccccc4C3=O)cc2)n1 29.8 µM
COc1ccc(S(=O)(=O)N2CCOCC2)cc1NC(=O)CSc1nnc2ccccn12 6.15 µM
O=C(O)CSc1ccnc2cc(Cl)ccc12 21.8 µM
CC1(C)O[C@@H]2[C@H](O1)[C@@H](COS(=O)(=O)O)O[C@H]2n1cnc2c(N)ncnc21 6.15 µM
Cn1c(N)c(C(=O)CSc2nn(-c3ccc(F)cc3)c(=S)s2)c(=O)n(C)c1=O 21.8 µM
N#CCCSc1ncnc2c1oc1ccccc12 19.4 µM
CN1C(=O)c2ccc(C(=O)Nc3ccc(Br)cn3)cc2C1=O 21.8 µM
O=C(Cn1cnc2c(nnn2-c2ccc(F)cc2)c1=O)NCC1CCCO1 (stereo unspecified) 11 µM
Cc1ccc2[nH]c3c(=S)nc[nH]c3c2c1 6.9 µM
CCC1(C)Cc2c(sc3c2c2ncnn2c2nnc(SCC(=O)NCc4ccco4)n32)CO1 (stereo unspecified) 8.7 µM
N#Cc1c(N)nc(SCC(=O)C23CC4CC(CC(C4)C2)C3)c(C#N)c1-c1ccc(Cl)cc1 12.3 µM
CC(=O)Nc1cccc(NC(=O)CSc2nc3c(c(=O)n(C)c(=O)n3C)n2C)c1 34.6 µM
COC(=O)Cn1cnc2c(C#N)c3n(c2c1=O)CCCC3 30.9 µM
O=C(OCc1nc2ccsc2c(=O)[nH]1)c1cccc(S(=O)(=O)N2CCOCC2)c1 34.6 µM
CC(C)Oc1ccc(S(=O)(=O)N2CCOCC2)cc1NC(=O)c1cc([N+](=O)[O-])ccc1N1CCOCC1 29.8 µM
Cc1cc(C)n2nc(C(=O)Nc3ccc4c(c3)OCCO4)nc2n1 6.9 µM
O=c1oc2cc(O)c(Cl)cc2c2ccccc12 6.9 µM
O=c1c2ccccc2cnn1Cc1n[nH]c(=S)n1-c1ccc(F)c(Cl)c1 15.5 µM
